In PubChem BioAssay (EPA / NIEHS):
Activity calls are given as the source filed them. Rule for the calls: active = hit-call score of the fitted dose curve at least 0.9, where 1 is the maximum; inactive = score below 0.9.

Target: Heat shock factor protein 1 (Homo sapiens) (UniProt Q00613)
Assay: ATG_HSE_CIS: Attagene CIS-FACTORIAL HepG2 Assay for human Heat Shock Transcription Factor 1 (HSE) (AID 2282953)
Details: HepG2 HSE cis-reporter, Attagene RNA transcription; actives raise or lower the signal
How it was run: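 Liver-derived HepG2 cells carry transiently introduced multiple reporter units governed by cis promoters. Reporter RNA measured 24 h post-dose through reverse transcription, PCR amplification, fluorescent labelling and capillary electrophoresis, normalised to DMSO.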

Sequence of Heat shock factor protein 1 (Homo sapiens) (Q00613 whole entry, looked up): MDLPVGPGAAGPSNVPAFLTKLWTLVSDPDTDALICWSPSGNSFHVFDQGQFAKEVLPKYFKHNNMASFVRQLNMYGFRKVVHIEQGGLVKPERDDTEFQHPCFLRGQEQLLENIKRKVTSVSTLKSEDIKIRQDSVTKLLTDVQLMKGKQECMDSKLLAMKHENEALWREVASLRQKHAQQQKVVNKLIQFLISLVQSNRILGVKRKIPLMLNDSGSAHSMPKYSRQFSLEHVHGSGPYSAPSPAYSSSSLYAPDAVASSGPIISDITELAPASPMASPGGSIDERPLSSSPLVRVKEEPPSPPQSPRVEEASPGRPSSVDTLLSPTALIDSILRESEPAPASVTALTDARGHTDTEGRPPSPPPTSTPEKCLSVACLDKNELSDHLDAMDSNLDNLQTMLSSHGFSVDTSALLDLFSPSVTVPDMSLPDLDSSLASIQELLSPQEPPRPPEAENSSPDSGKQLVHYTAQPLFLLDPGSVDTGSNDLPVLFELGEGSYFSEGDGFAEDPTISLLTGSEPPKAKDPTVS

Compound | AC50 | outcome
O=C1C(Cl)=C(Cl)C(=O)C(Cl)=C1Cl | 89.5 µM (active) | –
N#CCCCCC#N | – | inactive
CC1CCC(=O)O1 (stereo not drawn) | – | inactive
COc1cc(OC)c(OC)cc1C=O | – | inactive
CC(C)c1ccc(O)cc1 | – | inactive
C[N+](C)(C)CC(=O)[O-] | – | inactive
CC(C)(c1cc(Cl)c(O)c(Cl)c1)c1cc(Cl)c(O)c(Cl)c1 | 56.5 µM (active) | –
O=C(NCNC(=O)NC1C(=O)NC(=O)N1CO)NC1C(=O)NC(=O)N1CO (stereo not drawn) | – | inactive
COCC(=O)N(c1c(C)cccc1C)N1CCOC1=O | – | inactive
CC(C)CCCCCCCOP(=O)(Oc1ccccc1)Oc1ccccc1 | – | inactive
CCC1CCC(=O)O1 (stereo not drawn) | – | inactive
C=COCCCl | – | inactive
C=CCN(CC=C)C(=O)C(Cl)Cl | – | inactive
CC[N+](=O)[O-] | – | inactive
CC(Cc1ccc(C(C)(C)C)cc1)CN1C[C@@H](C)O[C@@H](C)C1 (stereo partly drawn) | – | inactive
[Cl-].[Cl-].[Cl-].[Yb+3] | – | inactive
CCOC(=O)N(C)N=O | – | inactive
CCC[N+](=O)[O-] | – | inactive
CC(C)(O)C#N | – | inactive

Compound | AC50 | outcome
CC(C)C#N | – | inactive
S=c1[nH]c2ccccc2[nH]1 | – | inactive
CCCCCc1cc(O)cc(O)c1 | – | inactive
c1ccc(Nc2ccc3ccccc3c2)cc1 | – | inactive
CSc1nc(N=[N+]=[N-])nc(NC(C)C)n1 | – | inactive
CC=Cc1ccc2c(c1)OCO2 | – | inactive
ClC1=C(Cl)[C@]2(Cl)[C@@H]3[C@@H](Cl)[C@H](Cl)C[C@@H]3[C@@]1(Cl)C2(Cl)Cl | – | inactive
O=S(=O)(c1ccccc1)c1ccccc1 | – | inactive
CCC(C)c1cc(C(C)(C)C)cc(-n2nc3ccccc3n2)c1O (stereo not drawn) | – | inactive
CC1(C)C(=O)NC(=O)NC1=O | – | inactive
CC(=O)/C=C/c1ccccc1 | 156 µM (active) | –
c1ccc(P(c2ccccc2)c2ccccc2)cc1 | – | inactive
CCOC(=O)COc1ccc(Cl)cc1Cl | – | inactive
CCN(CC)C(=S)S | – | inactive
N#Cc1cccc(C#N)c1 | – | inactive
O=C1Nc2ccc(Cl)cc2C(c2ccccc2)=NC1O (stereo not drawn) | – | inactive
N#CC(c1ccccc1)c1ccccc1 | – | inactive
C[N+](C)=CCl | – | inactive

Test system: not listed separately
Assay: ATG_MRE_CIS: Attagene CIS-FACTORIAL HepG2 Assay for human Metal Responsive Element (MRE) (AID 2282954)
Details: HepG2 MRE cis-reporter transcription, Attagene multiplex; actives raise or lower the signal
How it was run: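 HepG2 cells transiently transfected with cis-element-driven reporter units; mRNA measured 24 h after dosing. Reporter transcripts quantified by RT-PCR, FAM labelling, HpaI digestion and capillary electrophoresis; bidirectional fit versus DMSO.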

Compound | outcome | AC50
O=C1C(Cl)=C(Cl)C(=O)C(Cl)=C1Cl | inactive | –
N#CCCCCC#N | inactive | –
CC1CCC(=O)O1 (stereo not drawn) | inactive | –
COc1cc(OC)c(OC)cc1C=O | inactive | –
CC(C)c1ccc(O)cc1 | inactive | –
C[N+](C)(C)CC(=O)[O-] | inactive | –
CC(C)(c1cc(Cl)c(O)c(Cl)c1)c1cc(Cl)c(O)c(Cl)c1 | – | 58.4 µM (active)
O=C(NCNC(=O)NC1C(=O)NC(=O)N1CO)NC1C(=O)NC(=O)N1CO (stereo not drawn) | – | 162 µM (active)
[N-]=[N+]=CC(=O)OC[C@H](N)C(=O)O | inactive | –
COCC(=O)N(c1c(C)cccc1C)N1CCOC1=O | inactive | –
CC(C)CCCCCCCOP(=O)(Oc1ccccc1)Oc1ccccc1 | inactive | –
CCC1CCC(=O)O1 (stereo not drawn) | inactive | –
C=COCCCl | inactive | –
C=CCN(CC=C)C(=O)C(Cl)Cl | inactive | –
CC[N+](=O)[O-] | inactive | –
CC(Cc1ccc(C(C)(C)C)cc1)CN1C[C@@H](C)O[C@@H](C)C1 (stereo partly drawn) | – | 24.2 µM (active)
[Cl-].[Cl-].[Cl-].[Yb+3] | inactive | –
CCOC(=O)N(C)N=O | inactive | –

Compound | outcome | AC50
O=CNC(N1CCN(C(NC=O)C(Cl)(Cl)Cl)CC1)C(Cl)(Cl)Cl (stereo not drawn) | inactive | –
CCC[N+](=O)[O-] | inactive | –
CC(C)(O)C#N | inactive | –
CC(C)C#N | inactive | –
S=c1[nH]c2ccccc2[nH]1 | inactive | –
CCCCCc1cc(O)cc(O)c1 | – | 100 µM (active)
c1ccc(Nc2ccc3ccccc3c2)cc1 | inactive | –
CSc1nc(N=[N+]=[N-])nc(NC(C)C)n1 | inactive | –
CC=Cc1ccc2c(c1)OCO2 | inactive | –
Cc1ccc(OP(=O)(Oc2ccc(C)cc2)Oc2ccc(C)cc2)cc1 (tested in a mixture with another compound) | inactive | –
ClC1=C(Cl)[C@]2(Cl)[C@@H]3[C@@H](Cl)[C@H](Cl)C[C@@H]3[C@@]1(Cl)C2(Cl)Cl | inactive | –
O=S(=O)(c1ccccc1)c1ccccc1 | inactive | –
CCC(C)c1cc(C(C)(C)C)cc(-n2nc3ccccc3n2)c1O (stereo not drawn) | inactive | –
CC1(C)C(=O)NC(=O)NC1=O | inactive | –
CC(=O)/C=C/c1ccccc1 | – | 37.8 µM (active)
c1ccc(P(c2ccccc2)c2ccccc2)cc1 | inactive | –
CCOC(=O)COc1ccc(Cl)cc1Cl | inactive | –
CCN(CC)C(=S)S | – | 71.9 µM (active)
